Measurements: article PMC5540273 (PLoS ONE, 2017)

The molecules below were run on CLK2. Settings: concentration: 1 μM, replicates: in singlicate; n = 1.
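Further: KINOMEscan kinase panel screen.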

In order of rising “%Inh” value:
1. O=C(Nc1cccc(-c2nn3ccccc3c2-c2ccnc(Nc3cccc(C(F)(F)F)c3)n2)c1)c1c(F)cccc1F [GSK292658]  0%
2. CSc1cccc2c(-c3ccncn3)c(-c3ccc(F)cc3)nn12 [GW514786]  0%
3. COc1ccc(CNC(=O)NC2CCN(c3ccnc(Nc4ccc(F)cc4)n3)CC2)cc1 [GSK1379788]  0%
4. FC(F)(F)c1ccc(/C=C/c2cncnc2Nc2ccc3[nH]c(Cc4ccccc4)nc3c2)cc1 [GW709199]  0%
5. COc1cc(Nc2nccc(N3CCC(NC(=O)Nc4cccc(C(C)=O)c4)C3)n2)cc(OC)c1OC (stereo not drawn) [GSK1379753]  0%
6. Cc1ccc(C(=O)N2CC[C@@H](O)C2)cc1-n1c(C)cc(OCc2ccc(F)cc2F)c(Br)c1=O  0%
7. Cl.c1ccc(-c2ccc3c(Nc4ccc5[nH]ccc5c4)ccnc3c2)nc1 [GW440138]  0%
8. COc1ccc(Nc2nccc(NCCNC(=O)c3cc4ccccc4s3)n2)cc1 [GSK1379896]  0%
9. COc1ccc(Nc2nccc(N3CCC(NC(=O)Nc4cccc(OC)c4)C3)n2)cc1 (stereo not drawn) [GSK1379742]  0%
10. O=C(Nc1ccccc1F)NC1CCN(c2ccnc(Nc3ccc(F)cc3)n2)CC1 [GSK1379800]  0%
11. Cn1cc(-c2ccc3c(c2)CCN3C(=O)Cc2cccc(F)c2)c2c(N)ncnc21 [GSK2603358]  0%
12. COc1cc(Nc2nccc(-c3c(-c4cccc(NC(=O)c5c(F)cccc5F)c4)nn4ccccc34)n2)cc(OC)c1OC [GSK323521]  0%
13. Nc1ncc(-c2cccnc2)c2scc(-c3ccc4c(c3)CCN4C(=O)Cc3ccccc3)c12 [GSK683281]  0%
14. Cl.NC(=O)c1cccc(Nc2nccc(Nc3ccc(Oc4c(Cl)cccc4Cl)c(Cl)c3)n2)c1 [GW659009]  0%
15. O=C(Nc1cccc(-c2nn3ncccc3c2-c2ccnc(Nc3ccccc3)n2)c1)c1c(F)cccc1F [GSK198271]  0%
16. COC(=O)Nc1nc2ccc(Oc3ccc(NC(=O)Nc4cc(C(F)(F)F)ccc4F)cc3)cc2n1C.Cl [GW692089]  0%
17. CCCCc1nn2ncccc2c1-c1ccnc(Nc2ccc(N3CCN(C)CC3)cc2)n1 [GW684941]  3%
18. COc1cccc(NC(=O)NC2CCN(c3ccnc(Nc4cc(OC)c(OC)c(OC)c4)n3)C2)c1 (stereo not drawn) [GSK1379763]  11%
19. Fc1ccc(-c2ncn(C3CCNCC3)c2-c2ccnc(Oc3ccc(-c4ccccc4)cc3)n2)cc1 [SB-245391]  11%
20. C[C@@H]1CC[C@@H](C(=O)Nc2ccccc2)CN1c1cc(-c2ccc3c(N)n[nH]c3c2)nc(N)n1 [GSK2286062]  13%
21. CCc1ccc(-c2ccc3c(c2)-c2c(cnn2C)S(=O)(=O)N3C)cc1  13%
22. CN1CCN(CCCNc2nccc(-c3c(-c4ccc(F)cc4)nn4cc(C(F)(F)F)ccc34)n2)CC1 [GW621581]  15%
23. COc1cccc(C(=O)Nc2cccc(Oc3ccc4nc(NC(=O)C5CC5)cn4n3)c2)c1  16%
24. Cl.Cl.NCC(NCc1ccc(-c2ccnc3[nH]ccc23)s1)c1ccccc1 (stereo not drawn) [GSK1321565]  43%
25. COCCOCCOc1cc2ncc3c4ccc(C#N)cc4[nH]c3c2cc1OC  67%
26. Cl.c1ccc(-c2ccc3c(Nc4ccc5[nH]ncc5c4)ccnc3c2)nc1 [GW440137]  67%
27. Cc1cccc(Nc2nc(N[C@H]3CCNC3)ncc2C(N)=O)c1.Cl [GSK2197149]  71%
28. Nc1n[nH]c2cnc(-c3ccccc3)cc12 [SB-642124]  73%
29. O=C(Nc1cccc(Oc2ccc3nc(NC(=O)C4CC4)cn3n2)c1)c1ccccc1C(F)(F)F  73%
30. O=c1[nH]cc(-c2ccc(N3CCOCC3)cc2)c2sc(-c3cn[nH]c3)cc12 [GSK2276055]  76%
31. c1ccc(-c2n[nH]cc2Nc2ccnc3ccccc23)nc1 [GW694077]  94.3%
32. O=C(O)C(F)(F)F.O=C(O)C(F)(F)F.O=c1[nH]ccc2nc(N[C@@H]3CCCNC3)nc(Nc3ccc(S(=O)(=O)N4CCOCC4)cc3)c12 [GSK2177277]  98.9%
33. Cl.Cl.NCC(C(=O)Nc1cc(Br)c(-c2ccnc3[nH]ccc23)s1)c1ccccc1 (stereo not drawn) [GSK1269851]  100%
